{
  "source": "the supplement of paper PMC10981050",
  "note": "“And” between values parts separate entries of the source, which are not always exact repeats. Equal entries are not always repeated. Structures can show the parent of a compound that is named as a salt.",
  "data": [
    {"test_system": "K562", "experiment": "cell viability relative to vehicle control; higher = less cytotoxic", "details": "10 µM; SRSF2 genotype: SRSF2 P95H/wt", "summary_of_the_method": "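Each screen used CRISPR-edited mutant and wild-type clones from four leukaemia lines. Compounds were acoustically dispensed at a single 10 µM dose, and CellTiter-Glo luminescence was read after 48 h with the supernatant first removed. Viability was analysed in Genedata Screener and given as percent of the on-plate vehicle control.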", "values": [
      {"compound": "CCCSc1nc(N[C@@H]2C[C@H]2c2ccc(F)c(F)c2)c2nnn([C@@H]3C[C@H](OCCO)[C@@H](O)[C@H]3O)c2n1", "note": "[Ticagrelor]", "cell viability": "77.4% and 77.6%"},
      {"compound": "O=[N+]([O-])c1cn2c(n1)OC[C@@H](OCc1ccc(OC(F)(F)F)cc1)C2", "cell viability": "94.3% and 98.1%"},
      {"compound": "Cn1cncc1[C@@](N)(c1ccc(Cl)cc1)c1ccc2c(c1)c(-c1cccc(Cl)c1)cc(=O)n2C", "note": "[Tipifarnib (Zarnestra)]", "cell viability": "24.9% and 31.7%"},
      {"compound": "CCN1CCN(C(=O)N[C@@H](C(=O)N[C@@H]2C(=O)N3C(C(=O)O)=C(CSc4nnnn4C)CS[C@H]23)c2ccc(O)cc2)C(=O)C1=O", "note": "[Cefoperazone (Cefobid)]", "cell viability": "100% and 97.5%"},
      {"compound": "C[C@]1(O)C[C@@H](c2nc(-c3ccc4ccc(-c5ccccc5)nc4c3)c3c(N)nccn32)C1", "note": "[OSI-906 (Linsitinib)]", "cell viability": "79.7% and 90.1%"},
      {"compound": "O=c1c(O)c(-c2ccc(O)c(O)c2)oc2cc(O)ccc12", "note": "[Fisetin (Fustel)]", "cell viability": "102% and 108%"},
      {"compound": "CC1(C)[C@@H](O)CC[C@]2(C)[C@H]3C(=O)C=C4[C@@H]5C[C@@](C)(C(=O)O)CC[C@]5(C)CC[C@@]4(C)[C@]3(C)CC[C@@H]12", "note": "[Enoxolone (Glycyrrhetin)]", "cell viability": "97.3% and 106%"},
      {"compound": "OCCN1C[C@H](O)[C@@H](O)[C@H](O)[C@H]1CO", "note": "[Miglitol (Glyset)]", "cell viability": "98.3% and 109%"},
      {"compound": "CC(OC(=O)OC1CCCCC1)OC(=O)C1=C(CSc2nnnn2CCN(C)C)CS[C@@H]2[C@H](NC(=O)Cc3csc(N)n3)C(=O)N12", "note": "(stereo not given in full) [Cefotiam Hexetil Hydrochloride]", "cell viability": "105% and 98.2%"},
      {"compound": "COc1ccc(-c2nc(-c3cc(C(F)(F)F)cc(C(F)(F)F)c3)n(Cc3ccc(C(N)=O)cc3)c2-c2ccc(OC)cc2)cc1", "note": "[Apoptozole]", "cell viability": "80.8% and 87.7%"},
      {"compound": "Nc1ncnc2c1nc(Br)n2[C@@H]1O[C@@H]2COP(=O)(O)O[C@H]2[C@H]1O", "note": "[8-Bromo-cAMP]", "cell viability": "66.5% and 72.5%"},
      {"compound": "Cc1noc(NS(=O)(=O)c2ccc(N)cc2)c1C", "note": "[Sulfisoxazole]", "cell viability": "106% and 97.9%"},
      {"compound": "COC(=O)c1ccccc1O", "note": "[Methyl salicylate]", "cell viability": "101% and 96.7%"},
      {"compound": "CC(C)C(NC(=O)c1ccc2ccccc2n1)C(=O)NC(CC(=O)O)C(=O)COc1c(F)cccc1F", "note": "(stereo not given)", "cell viability": "104% and 106%"},
      {"compound": "O=C(O)c1ccco1", "note": "[2-Furoic acid]", "cell viability": "95.7% and 95.1%"},
      {"compound": "c1cn2cc(-c3ccc4cn[nH]c4c3)nc(Nc3ccc(N4CCOCC4)cc3)c2n1", "note": "[Entospletinib (GS-9973)]", "cell viability": "89.8% and 84.7%"},
      {"compound": "COc1cc(CO)cc(OC)c1O", "note": "[4-Hydroxy-3,5-dimethoxybenzyl alcohol]", "cell viability": "106% and 98.2%"},
      {"compound": "O=c1nc(N2CCOCC2)oc2c(-c3cccc4c3sc3ccccc34)cccc12", "cell viability": "92.3% and 93.3%"},
      {"compound": "N[C@@H](CS)C(=O)O", "note": "[L-Cysteine HCl]", "cell viability": "87.6% and 82.9%"},
      {"compound": "Cc1cc(C)c(CNC(=O)c2cc(-c3ccc(N4CCN(C)CC4)nc3)cc3c2c(C)cn3C(C)C)c(=O)[nH]1", "cell viability": "83.8% and 78.9%"},
      {"compound": "COc1ccc(C[C@@H]2c3cc(Oc4cc(C[C@@H]5c6cc(OC)c(OC)cc6CCN5C)ccc4O)c(OC)cc3CCN2C)cc1", "note": "[Neferine]", "cell viability": "109% and 107%"},
      {"compound": "CNC[C@H](O)c1ccc(O)c(O)c1", "note": "[Epinephrine bitartrate (Adrenalinium)]", "cell viability": "97.4% and 94.9%"},
      {"compound": "C=C(C)[C@@H]1CCC2=CC(=O)C[C@@H](C)[C@]2(C)C1", "note": "[Nootkatone]", "cell viability": "104% and 105%"},
      {"compound": "C[n+]1c2n(c(=O)c3ccccc31)CCc1c-2[nH]c2ccccc12", "note": "[Dehydroevodiamine hydrochloride]", "cell viability": "94.4% and 99.8%"},
      {"compound": "Cn1cc(C(=O)Nc2ccc3c(c2)OCCO3)c2ccccc2c1=O", "cell viability": "88.4% and 81.6%"},
      {"compound": "CC(CCC(=O)NCCS(=O)(=O)O)C1CCC2C3C(O)CC4CC(O)CCC4(C)C3CCC12C", "note": "(stereo not given) [Taurochenodeoxycholic acid]", "cell viability": "104% and 101%"},
      {"compound": "CC(C)c1nc(CN(C)C(=O)N[C@@H](CCN2CCOCC2)C(=O)N[C@H](CC[C@H](Cc2ccccc2)NC(=O)OCc2cncs2)Cc2ccccc2)cs1", "note": "[Cobicistat (GS-9350)]", "cell viability": "88.4% and 101%"},
      {"compound": "CO/N=C(\\C(=O)N[C@@H]1C(=O)N2C(C(=O)O)=C(CSc3nnnn3C)CS[C@H]12)c1csc(N)n1", "note": "[Cefmenoxime hydrochloride]", "cell viability": "96.7% and 90.3%"},
      {"compound": "CCCCOc1nc(N)c2c(n1)N(Cc1cccc(CN3CCCC3)c1)CC(=O)N2", "cell viability": "86.2% and 92.1%"},
      {"compound": "Cc1cc(/C=C2/SC(=S)NC2=O)c(C)n1-c1cccnc1", "note": "[Optovin]", "cell viability": "85.7% and 83.4%"},
      {"compound": "CN(C(Cc1ccc(OS(=O)(=O)c2cccc3cnccc23)cc1)C(=O)N1CCN(c2ccccc2)CC1)S(=O)(=O)c1cccc2cnccc12", "note": "(stereo not given)", "cell viability": "80.8% and 87.8%"},
      {"compound": "CCCCCCCC(=O)CCc1ccc(O)c(OC)c1", "note": "[6-Paradol]", "cell viability": "93.9% and 99.3%"},
      {"compound": "CNC(=C[N+](=O)[O-])NCCSCc1ccc(CN(C)C)o1", "note": "[Ranitidine Hydrochloride]", "cell viability": "108% and 98.4%"},
      {"compound": "CC(C)(C)NC[C@H](O)COc1nsnc1N1CCOCC1", "note": "[Timolol Maleate]", "cell viability": "98.8% and 98.3%"},
      {"compound": "O=C(O)CCN1C(=O)/C(=C/c2ccc(-c3ccc([N+](=O)[O-])cc3)o2)SC1=S", "cell viability": "104% and 106%"},
      {"compound": "C[C@]12CC[C@@H]3c4ccc(O)cc4C[C@@H](CCCCCCCCC[S+]([O-])CCCC(F)(F)C(F)(F)F)[C@H]3[C@@H]1CC[C@@H]2O", "note": "(stereo not given in full) [Fulvestrant (Faslodex)]", "cell viability": "86% and 87.5%"},
      {"compound": "OC[C@@H](O)[C@@H](O[C@@H]1O[C@H](CO)[C@H](O)[C@H](O)[C@H]1O)[C@H](O)[C@@H](O)CO", "note": "[Lactitol]", "cell viability": "101% and 92.3%"},
      {"compound": "CC(C)N(CCCNC(=O)Nc1ccc(C(C)(C)C)cc1)C[C@H]1O[C@@H](n2ccc3c(N)ncnc32)[C@H](O)[C@@H]1O", "cell viability": "94.6% and 92.6%"},
      {"compound": "c1ccc2[nH]c(-c3cscn3)nc2c1", "note": "[Thiabendazole]", "cell viability": "105% and 101%"},
      {"compound": "CN1[C@@H]2CC[C@H]1C[C@@H](OC(c1ccccc1)c1ccccc1)C2", "note": "[Benztropine mesylate]", "cell viability": "82.3% and 93.2%"}
    ]}
  ]
}
